We go through eight compounds from PubChem BioAssay (NCI).

Molecules are shown by their SMILES. The panel holds about 83,000 compounds, 20% with a hit somewhere; the sample as a whole holds those more often.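 Growth was measured after 48 h exposure to one concentration of compound in 96-well plates. Values under 10 count as active.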 Values without a mark were called inactive. Activity calls are given as the source filed them.

Common to all, as to assay: NCI-60 one-dose screen, 48 h (100 = growth as untreated, 0 = no growth, -100 = all killed)
For assay [1], the system named is NCI-H226 lung. The conditions noted are these: 10 µM.
Assay [2] concerns NCI-H322M lung. The conditions noted are these: 10 µM.
Assay [3] has as its system HOP-62 NSCLC. The conditions noted are these: 10 µM.
Assay [4] relates to NCI-H460 lung. The conditions noted are these: 10 µM.
Assay [5] has as its system A549/ATCC NSCLC. The conditions noted are these: 10 µM.
Assay [6] relates to DU-145 prostate. The conditions noted are these: 10 µM.
Assay [7] has as its system SF-268 CNS. The note with it: 10 µM.
In assay [8] the test system is SF-295 CNS. The conditions noted are these: 10 µM.
The test system of assay [9] is SF-539 CNS. The conditions noted are these: 10 µM.
In assay [10] the test system is M14 melanoma. The note with it: 10 µM.
Assay [11] has as its system HCT-15 colon. The conditions noted are these: 10 µM.
Assay [12] has as its system HT29 colon. The conditions noted are these: 10 µM.
In assay [13] the test system is SNB-75 CNS. The note with it: 10 µM.
Assay [14] deals with SNB-19 CNS. The note with it: 10 µM.
The subject of assay [15] is U251 CNS. The conditions noted are these: 10 µM.
Assay [16] concerns PC-3 prostate. The conditions noted are these: 10 µM.
Assay [17] deals with SK-MEL-5 melanoma. The conditions noted are these: 10 µM.
Assay [18] concerns UACC-62 melanoma. The conditions noted are these: 10 µM.
The test system of assay [19] is SK-MEL-28 melanoma. The note with it: 10 µM.
Assay [20] relates to HL-60(TB) leukemia. The note with it: 10 µM unless noted.

As for `O=C(/C=C/c1ccc(F)cc1)c1nc2ccccc2n1Cc1ccc(Br)cc1`, the growth was -66.2% (active) in assay [1]; -24.8% (active) in assay [2]; -68.6% (active) in assay [3]; -59.4% (active) in [4]; 1.63% (active) in [5]; -42.2% (active) in [6]. Besides, the growth in assay [7] was -4.4% (active); in assay [8], -87.5% (active); in assay [9], -92.5% (active); in assay [10], -57.7% (active); in assay [11], -73.9% (active); in [12] it was -33.2% (active). Also, the growth is 44.5% in assay [13]; -63.7% (active) in assay [14]; -91.8% (active) in assay [15]; -39.4% (active) in assay [16]; -76.2% (active) in [17]; -84% (active) in assay [18]. For the same compound, the growth was -58.4% (active) in [19] and -21.8% (active) in [20].
For the compound `O=C(NC([Se])=NC1CCCCC1)c1ccc2c(c1)OCO2`, the growth was 85.6% in [1]; 11.9% in [2]; 23.3% in [3]; 10.6% in assay [4]; 26.8% in assay [5]; 49% in [6]. Also, the growth in assay [7] is 122%; in assay [8], 6.53% (active); in assay [9] it was 56.9%; in [10] it was 60.2%; in assay [11], 47.3%; in assay [12], 55.6%. In addition, the growth was 10.6% in [13]; 33.3% in [14]; 27.6% in assay [15]; 36.4% in assay [16]; 79.3% in [17]; 76.3% in assay [18]. Also, the growth in assay [19] was 51.6%; in assay [20] it was 65.7%.
`O=C(/C=C/c1cccc(Br)c1)c1nc2ccccc2n1Cc1ccc(F)cc1`: the growth is 14.5% in assay [1]; 75.8% in assay [2]; 38.3% in assay [3]; 33.1% in assay [4]; 52.2% in assay [5]; 30.2% in assay [6]. Also, the growth in assay [7] is 62.6%; in assay [8], 62.9%; in assay [9] it was 8.26% (active); in assay [10], 30.7%; in assay [11], -31.6% (active); in assay [12] it was 7.15% (active). For the same compound, the growth in assay [13] is 32.9%; in assay [14], 47.1%; in [15] it was -9.29% (active); in assay [16], 23.8%; in assay [17] it was 58.3%; in assay [18], 22.4%. Moreover, the growth is 50.6% in assay [19] and 3.12% (active) in assay [20].
Take `CCOP(=O)(CC(F)(F)C(F)(F)F)OCC`: the growth was -23.5% (active) in assay [1]; 100% in assay [2]; 90.9% in assay [3]; 91.6% in [4]; 76.2% in assay [5]; 14.9% in assay [6]. In addition, the growth in assay [7] is 80.4%; in assay [8], 97.7%; in assay [9], -48.6% (active); in assay [10], -53.3% (active); in assay [11] it was -33.2% (active); in [12], -44.6% (active). The growth in assay [13] is 79.4%; in [14], 95.7%; in [15] it was 73.7%; in [16], 63.8%; in assay [17], 78.9%; in assay [18] it was 44.7%. In addition, the growth in assay [19] is -47.1% (active); in assay [20], 17.2%.
For `CC1=C(COCCOC(=O)c2ccc(S(=O)(=O)F)cc2)C2=C(C)C3(CC3)[C@@](C)(O)C(=O)C2=C1`, the growth in assay [1] is -39.9% (active); in assay [2], -25.8% (active); in assay [3] it was -27.5% (active); in [4] it was 2.07% (active); in [5], 4.56% (active); in assay [6], -3.95% (active). In addition, the growth in assay [7] was 12.9%; in assay [8], -11.8% (active); in assay [9], -76.2% (active); in assay [10], 11.1%; in assay [11] it was -29.6% (active); in assay [12] it was -28.5% (active). Moreover, the growth in assay [13] is -15.9% (active); in assay [14], -10.6% (active); in assay [15], 4.59% (active); in assay [16], 8.96% (active); in assay [17], -92.1% (active); in assay [18] it was -88.5% (active). Also, the values for the growth in assay [19] and in assay [20] were -63.6% (active) and -22.9% (active), respectively.
With `CC(C)C[C@H](NC(=O)CNC(=O)C[C@H]1O[C@@H]2OC3(C)CC[C@H]4[C@H](C)CC[C@@H]([C@H]1C)[C@@]24OO3)B(O)O`, the growth is -22.4% (active) in [1]; 51.6% in [2]; -17% (active) in [3]; 13.6% in [4]; 32.7% in [5]; 42.3% in assay [6]. Further, the growth in assay [7] was 17.4%; in [8] it was -63.6% (active); in assay [9], -93.3% (active); in [10] it was -43.8% (active); in assay [11], 22.7%; in assay [12] it was -56% (active). The growth in [13] was -15.7% (active); in assay [14], 27.4%; in [15], 13.7%; in assay [16], 4.1% (active); in assay [17], -90.2% (active); in assay [18], -86.6% (active). The growth in assay [19] was -38.5% (active); in assay [20], 0.92% (active).
For the compound `C=CC[Se]C(=O)c1ccc(C(=O)[Se]CC=C)s1`, the growth in assay [1] is -40.1% (active); in [2] it was -63.7% (active); in [3], -70.9% (active); in [4], -53.2% (active); in [5], 1.38% (active); in assay [6], -92.8% (active). Besides, the growth in assay [7] is -39.4% (active); in assay [8] it was -52.5% (active); in [9], -97% (active); in [10], -90% (active); in assay [11], -42.5% (active); in [12], -7.14% (active). Besides, the growth was -96.8% (active) in [13]; -73.1% (active) in [14]; -86.2% (active) in assay [15]; -58.2% (active) in assay [16]; -70.8% (active) in assay [17]; -22.8% (active) in [18]. The growth in [19] is -70.8% (active); in assay [20], -31.6% (active).
`COC(=O)C[C@](O)(CCCC(C)C)C(=O)O[C@H]1C(OC)=C[C@@]23CCCN2CCc2cc4c(cc2[C@@H]13)OCO4`: the growth is -12.3% (active) in assay [1]; 25.4% in [2]; 21.3% in assay [3]; -28.6% (active) in assay [4]; -7.85% (active) in assay [5]; -3.16% (active) in assay [6]. Besides, the growth is 3.83% (active) in [7]; -8.14% (active) in [8]; -47.7% (active) in assay [9]; -46.4% (active) in assay [10]; -21.1% (active) in assay [11]; -22.7% (active) in assay [12]. The growth in [13] was -46.7% (active); in assay [14] it was -27.7% (active); in assay [15] it was -19.5% (active); in assay [16], 1.16% (active); in assay [17], -39% (active); in assay [18], 0.442% (active). The figures for the growth in assay [19] and in assay [20] were -24.3% (active) and -28.7% (active), respectively.
